In PubChem BioAssay AID2158 (National Center for Advancing Translational Sciences (NCATS), 2009) one finds activity change, negative = inhibition and Potency data, which are given here for 14 compounds.

Molecules are shown by their SMILES. “And” between values parts separate entries of the source, which are not always exact repeats. Equal entries are not always repeated. Inconclusive results are not listed. The source made the active and inactive calls. Calls follow the shape of the dose curve; as a rule, active = well fitted inhibition curve with a large enough effect; inconclusive = small, poorly fitted or top-dose-only effect; inactive = no such curve, though single readings can be large or run the other way.
Potency is read from the fitted curve at half-maximal effect.

For the assay, the target named is Cruzipain (Trypanosoma cruzi) (UniProt P25779). As to the kind of experiment: Confirmation qHTS Assay for Inhibitors of Cruzain. Also: nearly all actives have a fitted effect of over 40% in size.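 As to activity change, negative = inhibition: plate controls were uninhibited enzyme control for no effect and buffer wells lacking enzyme for full effect.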 As to conditions: purified cruzain, Z-FR-AMC fluorescence, 0.01% Triton. In short, it runs like this: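 Reaction progress from the 60 s rise in AMC fluorescence (ex 360, em 450 nm) after adding 2 uM Z-FR-AMC. Before this, 1.5 nM cruzain sat 15 min at room temperature with compound in pH 5.5 acetate buffer with 5 mM DTT and 0.01% Triton X-100.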
Cruzipain (Trypanosoma cruzi), sequence (P25779 123-467 limits assumed): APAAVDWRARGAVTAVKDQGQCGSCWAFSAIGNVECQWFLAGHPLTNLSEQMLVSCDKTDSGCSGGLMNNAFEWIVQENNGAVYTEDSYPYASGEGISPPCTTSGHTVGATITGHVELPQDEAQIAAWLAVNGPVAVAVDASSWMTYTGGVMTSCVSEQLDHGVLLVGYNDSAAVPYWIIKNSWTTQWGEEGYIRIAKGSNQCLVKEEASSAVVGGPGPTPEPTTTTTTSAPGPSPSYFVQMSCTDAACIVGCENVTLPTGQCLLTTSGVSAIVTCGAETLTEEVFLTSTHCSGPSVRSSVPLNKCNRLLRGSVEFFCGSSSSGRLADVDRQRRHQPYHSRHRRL
As for `COc1ccccc1-c1nn2c(-c3cc(-c4ccccc4)n[nH]3)nnc2s1`, the activity change, negative = inhibition was -18.8% (inactive).
On to `CCN(CC)c1nc(C#N)nc(N2CCOCC2)n1`, for which the Potency was 8.91 µM (active).
`O=C(NCc1ccc2c(c1)OCO2)c1ccc2c(c1)N(Cc1c(F)cccc1Cl)C(=O)c1ccccc1S2`: the activity change, negative = inhibition is 3.42% (inactive).
On to `NC(N)=NCCC[C@H](NC(=O)CNC(=O)c1ccccc1)C(=O)Nc1cc(C(F)(F)F)ccc1Cl`, for which the activity change, negative = inhibition is -8.36% (inactive).
For `Cc1cc(OCCn2c(CCNC(=O)C3CCCCC3)nc3ccccc32)ccc1Cl`, the Potency was 1 µM (active).
On the same count and under the same terms, the value for `COc1cccc(Nc2nc(C#N)nc(NC3CCCC3)n2)c1` was 0.199 µM (active); that for `O=C(COc1ccc(F)cc1)NCCc1nc2ccccc2[nH]1` was 0.199 µM (active); that for `O=C(CNC(=O)C1CCCCC1)OCC(=O)c1ccc(F)cc1` was 2.51 µM (active).
Regarding `CCOc1ccc(-c2nn3c(-c4cc(-c5ccccc5)n[nH]4)nnc3s2)cc1`, the activity change, negative = inhibition is -7.68% (inactive) and -5.69% (inactive).
Regarding `O=C(Cc1nnc(CNC(=O)c2ccccc2)s1)Nc1ccc(C(F)(F)F)cc1Cl`, the activity change, negative = inhibition was -3.96% (inactive).
For the compound `COc1cccc(CN2C(=O)c3ccccc3Sc3ccc(C(=O)NCCc4ccc(Cl)cc4)cc32)c1`, the activity change, negative = inhibition is 5.18% (inactive).
Still for that read-out and setting: the result for `Cc1cc2c(C)cc(=O)oc2c2c1NCCC2` reads -19.4% (inactive).
Still for that read-out and setting: the value for `CCCCNC(=O)c1ccc2nc(-c3cccs3)c(-c3cccs3)nc2c1` was -3.05% (inactive); that for `O=C(Cc1nnc(-c2cc3ccccc3[nH]2)s1)Nc1cc(C(F)(F)F)ccc1Cl` was -8.66% (inactive) and 1.72% (inactive).
